D2 ag-1: activates the human D2 dopamine receptor; hit rate 0.084% among 360,000; activation, % (test concentration not listed); P14416; DiscoveRx PathHunter D2 beta-arrestin, luminescence, 90 min; 100% = 57 uM dopamine signal; in the data active = activation above about 40%
Target sequence (P14416 whole entry, looked up): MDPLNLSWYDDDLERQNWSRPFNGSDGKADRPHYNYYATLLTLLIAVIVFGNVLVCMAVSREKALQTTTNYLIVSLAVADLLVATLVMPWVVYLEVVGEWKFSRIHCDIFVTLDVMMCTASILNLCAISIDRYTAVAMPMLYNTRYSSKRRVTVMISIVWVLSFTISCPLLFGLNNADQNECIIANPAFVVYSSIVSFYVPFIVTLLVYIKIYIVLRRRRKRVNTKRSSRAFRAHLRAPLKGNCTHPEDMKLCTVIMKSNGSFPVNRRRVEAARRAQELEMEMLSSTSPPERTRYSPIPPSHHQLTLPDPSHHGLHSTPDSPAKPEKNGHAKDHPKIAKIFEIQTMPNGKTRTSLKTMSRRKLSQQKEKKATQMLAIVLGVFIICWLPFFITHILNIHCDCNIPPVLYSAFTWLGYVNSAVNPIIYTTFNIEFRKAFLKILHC
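Agonist mode: compounds alone added to overnight-plated D2 PathHunter cells for 90 min at 37 C, with 57 uM final dopamine (EC100) defining full response. Beta-arrestin recruitment detected by chemiluminescent reagent, read after 1 h at ambient temperature.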
D2 PAM-1: human D2 receptor positive allosteric modulation. P14416. potentiation, % (test concentration not listed). hit rate 0.23% among 360,000. DiscoveRx D2 beta-arrestin cells, luminescence, 90 min; 100% = 57 uM dopamine signal; in the data active = potentiation above about 50%
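PathHunter D2 cells, attached overnight at 37 deg C, received compound in DMSO plus dopamine at EC20 (50 nM final) for 90 min at 37 deg C. Beta-arrestin recruitment was read as luminescence after 1 h with detection reagent at ambient temperature.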
D2 ag-2: D2 dopamine receptor (human) agonism. activation, % at 2 µM. hit rate 0.53% among 340,000. AID 485358. HEK293 T-REx D2 cells, calcium flux agonist mode. P14416;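 active = activation over 3 SD above normal in the single-dose calcium agonist read, cut at about 30% in these data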; also: 0% is about no effect
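HEK293 Trex D2 cells, tetracycline-induced, o/n 30 C 5% CO2; no-wash Ca dye, RT 30–90 min; 10-cycle baseline, 23 nl cpd added, kinetic Ca read 180 s; agonist hits = positive Ca response.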
D2 PAM-2: positively modulates the human D2 dopamine receptor allosterically; P14416; hit rate 0.34% among 340,000; potentiation, % at 10 µM; HEK293 T-REx D2, calcium flux, EC20 dopamine potentiation;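 active = potentiation over 3 SD above the plate norm, cut at about 30% in these data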; also: 0% is about no effect
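Primary screen. Calcium kinetics in induced HEK293 T-REx D2 cells: compound pre-addition 180 s, EC20 dopamine, 180 s more.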
D2 antagonist: antagonizes the human D2 dopamine receptor | P14416 | HEK293 TREx D2 cells, calcium flux, dopamine EC80 | inhibition, % at 10 µM | hit rate 2% among 340,000 | AID 485344; in the data active = inhibition above about 30%; inactive = below that, where a call was filed; also: 0% is about no effect
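Calcium flux kinetic readout in an inducible HEK293 TREx D2 line plated overnight at 30 C. After 180 s compound exposure, an EC80 dopamine challenge follows with another 180 s kinetic read to detect antagonism.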
* hit, by the source's call. Shown are actives, neighbours in structure and some others; about 2.4% of the full set was active somewhere.

What do the screens show for `COc1cccc(-c2nnc(SCC(=O)NC3CCS(=O)(=O)C3)n2C)c1` (configuration not stated)?
D2 ag-1: 1.5; D2 PAM-1: -13.7; D2 ag-2: 0.5; D2 PAM-2: -4.2; D2 antagonist: 39.0*

What do the screens show for `CCCCOC(=O)c1cccc(NC(=O)c2cc3ccccc3o2)c1`?
D2 PAM-2: 4.0

How did Cn1c(=O)oc2cc(S(=O)(=O)N3CCC(C(=O)N4CC=C(c5ccccc5)CC4)CC3)ccc21 do in these assays?
D2 ag-1: -4.0; D2 PAM-1: 4.6; D2 ag-2: 0.4; D2 PAM-2: 21.6; D2 antagonist: 40.6*

How did COc1ccc(CN2C3CCC2CC(NC(=O)c2cccc(F)c2)C3)cc1 (configuration not stated) do in these assays?
D2 ag-1: -0.4; D2 PAM-1: -2.2; D2 ag-2: 0.0; D2 PAM-2: -26.3; D2 antagonist: 81.3*

How did CCOc1ncccc1C(=O)Nc1nnc(C)s1 do in these assays?
D2 ag-1: -5.6; D2 PAM-1: -7.3; D2 ag-2: -0.9; D2 PAM-2: 10.8; D2 antagonist: -0.9

Results for Cn1nc(-c2ccc(Cl)cc2)c2cc(C(=O)NCCCN3CCCC3)sc21 ?
D2 ag-1: 13.8; D2 PAM-1: 10.9; D2 ag-2: 0.2; D2 PAM-2: -26.2; D2 antagonist: 33.0*

How did Cc1cc(NC(=O)CCC(=O)N(CC(=O)NC2CCCC2)c2ccc(Cl)cc2)no1 do in these assays?
D2 ag-1: -1.6; D2 PAM-1: -6.5; D2 ag-2: -1.3; D2 PAM-2: -15.7; D2 antagonist: 11.2

What do the screens show for `Cc1ccc(C(=O)Nc2cccc(C(F)(F)F)c2)cc1NC(=O)c1c[nH]c2cc(C(F)(F)F)ccc2c1=O`?
D2 ag-1: 0.6; D2 PAM-1: -2.7

How did CC(C)c1nn2c(=O)cc(COC(=O)c3ccc(NC(=O)CCc4ccccc4)cc3)nc2s1 do in these assays?
D2 ag-2: 1.9; D2 PAM-2: -1.1

Results for Cc1c(C)c2cc3c(c(C)c2oc1=O)OCN(CCc1ccccc1)C3 ?
D2 PAM-2: -16.6

How did CCOC(=O)c1c(C)nn(-c2ccc(NC(=O)/C=C/C(=O)O)cc2)c1C do in these assays?
D2 ag-1: 0.5; D2 PAM-1: 3.7; D2 ag-2: 0.4; D2 PAM-2: 8.5; D2 antagonist: -19.9

Results for CC1CCN(S(=O)(=O)c2ccc3c(c2)N(CC(=O)NCCc2ccc(Cl)cc2)C(=O)CO3)CC1 ?
D2 PAM-2: -2.9

Results for CCc1ccc(NC(=O)C2CC(=O)N=C(N)S2)cc1 (configuration not stated) ?
D2 ag-1: -0.9; D2 PAM-1: -7.8; D2 ag-2: 0.4; D2 PAM-2: 1.9; D2 antagonist: 8.7

How did CCN(CC)c1ccc(/C=C(/C#N)C(=O)NC(C)C)o1 do in these assays?
D2 ag-1: -4.1; D2 PAM-1: -8.6; D2 ag-2: 9.5; D2 PAM-2: -6.9; D2 antagonist: 8.8

How did COc1ccc(Cc2nc3c([nH]2)c(=O)n(C)c(=O)n3C)cc1OC do in these assays?
D2 ag-1: -0.9; D2 PAM-1: -0.6

How did COc1ccc(N2CCN(C(CNS(=O)(=O)c3c(C)cc(C)cc3C)c3ccco3)CC2)cc1 (configuration not stated) do in these assays?
D2 ag-2: 1.0; D2 PAM-2: -3.0

Results for N#CCc1ccc(NC(=O)/C=C/c2ccc([N+](=O)[O-])o2)cc1 ?
D2 ag-1: 14.3; D2 PAM-1: -7.5; D2 ag-2: -0.5; D2 PAM-2: 0.3; D2 antagonist: 31.9*

How did O=C(O)COc1ccccc1-c1nc(-c2ccccc2)c(-c2ccccc2)[nH]1 do in these assays?
D2 ag-1: 7.9; D2 PAM-1: 7.0; D2 ag-2: -0.2; D2 PAM-2: 8.5; D2 antagonist: -1.7

How did COC(=O)c1ccccc1NS(=O)(=O)c1ccc(F)cc1 do in these assays?
D2 ag-1: -4.0; D2 PAM-1: -10.4; D2 ag-2: 0.0; D2 PAM-2: 43.8*; D2 antagonist: 32.1*

What do the screens show for `COc1ccc(-n2nc(C(=O)NCC(=O)N3CCCC(C)C3)c3ccccc3c2=O)cc1Cl` (configuration not stated)?
D2 ag-1: 4.6; D2 PAM-1: 2.4; D2 ag-2: -0.1; D2 PAM-2: 31.5*; D2 antagonist: -17.6

What do the screens show for `Cc1cccc(C(=O)OCC(=O)N2CCCCCC2)c1`?
D2 ag-1: -0.1; D2 PAM-1: -15.8; D2 ag-2: -0.2; D2 PAM-2: 10.8; D2 antagonist: 30.7*

Results for COc1ccc(OC)c(C2C3=C(CCCC3=O)Nc3c2c(=O)n(C)c(=O)n3C)c1 (configuration not stated) ?
D2 ag-1: -0.4; D2 PAM-1: -11.1; D2 ag-2: 0.7; D2 PAM-2: 32.0*; D2 antagonist: 29.2

What do the screens show for `Cc1cc(NNC(=O)c2ccccc2)nc(NNC(=O)c2ccccc2)n1`?
D2 ag-1: 8.6; D2 PAM-1: 2.3; D2 ag-2: 0.2; D2 PAM-2: -22.8; D2 antagonist: 34.0*

How did O=C(Nc1ccc(F)cc1F)c1ccc2c(c1)CCN2S(=O)(=O)c1ccc(Cl)cc1 do in these assays?
D2 ag-2: 1.3; D2 PAM-2: -10.5

How did CC1=C(C)CC(C(=O)N2CCN(Cc3ccccc3)CC2)C(C(=O)O)C1 (configuration not stated) do in these assays?
D2 ag-1: -3.6; D2 PAM-1: -22.6; D2 ag-2: 4.1; D2 PAM-2: 30.2*; D2 antagonist: 0.3

What do the screens show for `CCCc1cc(=O)oc2c3c(cc(OCC(=O)N[C@@H](C)C(=O)O)c12)OC(C)(C)CC3`?
D2 ag-1: -4.5; D2 PAM-1: -7.7; D2 ag-2: 1.1; D2 PAM-2: 14.4; D2 antagonist: 32.9*

What do the screens show for `CCC(CC)NC(=O)CN1CCN(S(=O)(=O)c2ccc(Br)s2)CC1`?
D2 ag-1: 1.9; D2 PAM-1: 50.2*; D2 ag-2: -0.8; D2 PAM-2: 0.2; D2 antagonist: -4.2

What do the screens show for `Nc1cc(Cl)ccc1C(=O)OCC(=O)NC1CCCCCCC1`?
D2 ag-1: 3.5; D2 PAM-1: 5.1; D2 ag-2: -0.4; D2 PAM-2: 0.1; D2 antagonist: 34.5*

How did CC(Sc1nnc(-c2cc3ccccc3o2)n1-c1ccccc1)C(=O)O (configuration not stated) do in these assays?
D2 ag-1: -2.5; D2 PAM-1: 2.5; D2 ag-2: 0.1; D2 PAM-2: -2.9; D2 antagonist: 45.0*

What do the screens show for `COC(=O)c1c(CSc2ccc(Cl)cc2)noc1C(=O)NCc1ccco1`?
D2 ag-1: 2.8; D2 PAM-1: -12.4; D2 ag-2: -0.3; D2 PAM-2: -20.1; D2 antagonist: 37.6*

What do the screens show for `O=C(Cc1ccccc1)N(Cc1cccnc1)c1nc2ccc(F)cc2s1`?
D2 ag-2: 2.1; D2 PAM-2: -6.4

Results for Cc1ccc(CCNC(=O)CCCn2c(=O)c3ccccc3n(Cc3ccccc3C)c2=O)cc1 ?
D2 ag-2: 0.3; D2 PAM-2: 0.0

Results for CCCn1c(SCC(=O)c2ccc3c(c2)OCCO3)nc2c1c(=O)n(C)c(=O)n2C ?
D2 ag-1: -0.4; D2 PAM-1: 1.8; D2 ag-2: 0.9; D2 PAM-2: 21.2; D2 antagonist: 30.9*

What do the screens show for `COc1cc(OC)c2c(C)cc(=O)oc2c1C(CCN1CCOCC1)c1ccc2c(c1)OCO2` (configuration not stated)?
D2 ag-1: 0.9; D2 PAM-1: -22.0; D2 ag-2: 0.2; D2 PAM-2: -17.5; D2 antagonist: 25.0

Screening data from PubChem.
